Assay outcomes from PubChem.
CYP2C19 inhib: human CYP2C19 inhibition; CYP2C19 Supersomes, luciferin-H EGE luminescence, 30 min; 96,000 tested, 21% active; AID 778; inhibition, % at 5 µM;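 active = CYP2C19 inhibition above a set limit at 5 µM in the primary screen, cut at about 50% in these data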;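 note: plate controls were negative control wells for no effect and 2.5 mM tranylcypromine positive control for full effect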
CYP2C9 inh: blocks human cytochrome P450 2C9; AID 777; P11712; inhibition, % at 5 µM; CYP2C9 Supersomes, luciferin-H conversion, luminescence; 96,000 tested, 20% active;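 active = blocking of liver enzyme CYP2C9 beyond about 50% at 5 µM, limit read from the data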
Target sequence (P11712 whole entry, looked up): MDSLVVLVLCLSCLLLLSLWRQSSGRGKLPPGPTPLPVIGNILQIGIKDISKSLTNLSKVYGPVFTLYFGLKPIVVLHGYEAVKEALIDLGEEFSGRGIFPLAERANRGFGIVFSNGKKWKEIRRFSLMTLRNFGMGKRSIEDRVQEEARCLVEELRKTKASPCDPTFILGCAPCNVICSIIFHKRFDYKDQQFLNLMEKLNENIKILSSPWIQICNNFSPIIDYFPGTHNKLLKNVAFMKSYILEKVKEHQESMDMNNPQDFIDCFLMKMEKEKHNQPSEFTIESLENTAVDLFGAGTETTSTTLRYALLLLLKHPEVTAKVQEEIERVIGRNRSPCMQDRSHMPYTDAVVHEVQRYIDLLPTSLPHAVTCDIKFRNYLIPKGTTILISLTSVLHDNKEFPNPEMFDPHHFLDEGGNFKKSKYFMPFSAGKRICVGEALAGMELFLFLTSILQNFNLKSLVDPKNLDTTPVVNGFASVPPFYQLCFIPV
CYP2C19 act: increases human CYP2C19 enzyme activity. 96,000 tested, under 10 active. activation factor at 5 µM. P33261. recombinant CYP2C19, luciferin-H EGE luminescence; stronger effect = higher value; 0 = fully inhibited enzyme, 1 = untreated enzyme;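 active = activation factor of at least 2 at 5 µM in the primary screen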;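 note: 0 = wells with 2.5 mM tranylcypromine and 1 = vehicle-only wells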
Cav3 T inh: inhibitors of human Cav3.2 T-type calcium channel. B-score at 10 µM. Cav3.2-expressing cells, Fluo-4 calcium fluorescence FDSS; stronger effect = lower value. 100,000 tested, 4% active. O95180. AID 449739;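 active = single-dose well whose peak fluorescence ratio is a statistical outlier from its plate by either plate-standardised score or position-corrected B-score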
CYP2C9 activ: increases human cytochrome P450 2C9 activity | recombinant CYP2C9, luciferin-H conversion, luminescence; stronger effect = higher value; factor 1 = untreated enzyme, 0 = blocked | activation factor at 5 µM | 96,000 tested, 1.4% active | AID 1024;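 active = activation factor of 2 or more for CYP2C9 at a 5 µM dose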;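 note: 0 = sulfaphenazole-blocked wells and 1 = vehicle-only wells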
Numbers without * were called inactive; nt = no result given. In the library only some 27% were active in any assay of this set; here they are far more common.

SMILES	CYP2C19 inhib	CYP2C9 inh	CYP2C19 act	Cav3 T inh	CYP2C9 activ
CCOC(=O)c1c(-c2ccccc2)csc1NC(=O)CSc1nnnn1C	44.6	79.5*	0.6	-3.67	0.2
CCOC(=O)c1[nH]c(C)c(C(=O)OCC(=O)N(CC)C2CCS(=O)(=O)C2)c1C (configuration not stated)	-19.9	27.9	1.2	0.282	0.7
CCC(C)(C)n1nnnc1CN1CCN(C(c2ccccc2)c2ccccc2)CC1	nt	nt	nt	-3.42*	nt
COc1ccccc1NC(=O)CSc1nnc(C)n1Cc1ccccc1	52.3*	-3.3	0.5	0.325	1
Cc1cc(NC(=O)CCC(=O)N(Cc2ccco2)C(C(=O)NC2CCCCC2)c2ccccc2)no1 (configuration not stated)	nt	nt	nt	-4.4*	nt
O=C(c1ccc(-c2ccccc2Cl)s1)N1CCOCC1	nt	nt	nt	-0.123	nt
CCCCn1c(SCC(=O)N2CCCc3ccccc32)nc2c1c(=O)n(C)c(=O)n2C	17.5	62.9*	0.8	-0.891	0.4
O=C(Cn1ccc2ccccc2c1=O)NCCC(=O)N1CCN(c2cccc(Cl)c2)CC1	7.9	-2.4	0.9	-0.83	1
CCOc1ccccc1OCCOCCN1CC(C)OC(C)C1 (configuration not stated)	-1.8	-12.6	1	0.533	1.1
COCC(=O)N(Cc1cc2cc(OC)ccc2[nH]c1=O)c1ccc(C)cc1	36.0	58.8*	0.6	0.507	0.4
CCCCOC(=O)CCc1nc2ccccc2[nH]1	50.3*	-6.3	0.5	-0.928	1.1
COC(=O)c1[nH]c2cc(C)ccc2c1NC(=O)CN1CCc2cc(OC)c(OC)cc2C1	51.2*	49.3	0.5	0.155	0.5
C/C=C/Cn1c(N(C)Cc2ccccc2)nc2c1c(=O)[nH]c(=O)n2C	-9.3	8.8	1.1	0.813	0.9
c1ccc(-n2ncc3c(N4CCN(c5ccccn5)CC4)nc(N4CCCCCC4)nc32)cc1	18.4	27.2	0.8	-1.15	0.7
CCOc1ccc(-c2nn(-c3ccccc3)cc2/C=C2\SC(N)=NC2=O)cc1C	3.1	-0.9	1	0.0973	1
Cc1nn(Cc2ccccc2Cl)c2sc(C(=O)NCCCn3ccnc3)cc12	89.9*	99.9*	0.1	0.885	0
O=C(NC1(C(F)(F)F)NC(=O)N(C2CCCCC2)C1=O)c1cccs1 (configuration not stated)	47.0	42.8	0.5	0.32	0.6
CS(=O)(=O)c1ccc(-c2cc(Br)sc2-c2ccc(F)cc2)cc1	nt	nt	nt	-3.67	nt
O=C(/C=C/c1ccccc1)c1ccccc1	nt	nt	nt	-0.736	nt
CC1=C(C(N)=O)C(c2ccccc2)n2nc(-c3cccc(C)c3)nc2N1 (configuration not stated)	50.3*	-3.8	0.5	-0.216	1
O=C(C1=C[C@H](c2ccccc2)C[C@H](OCc2ccc(CO)cc2)O1)N1CCOCC1	nt	nt	nt	0.188	nt
COC(=O)C1=C(C(=O)OC)SC2(S1)C(C(=O)OC)=C(C(=O)OC)SC1=C2c2cc(C)ccc2NC1(C)C	82.4*	86.9*	0.2	0.238	0.1
COc1ccc2nc(NC(=O)CSc3ccccc3)sc2c1	31.3	63.0*	0.7	-0.0206	0.4
COc1ccc(-c2noc(C)c2-c2ccc3ccccc3n2)c(O)c1	100.2*	72.0*	0	-2.74	0.3
CC1=NN(C(=O)Cc2ccccc2)C(O)(c2cccnc2)C1 (configuration not stated)	3.8	-9.8	1	0.677	1.1
SMILES	CYP2C19 inhib	CYP2C9 inh	CYP2C19 act	Cav3 T inh	CYP2C9 activ
O=C(COc1cccc(-n2cnnn2)c1)N1CCOCC1	-9.9	5.4	1.1	0.259	0.9
COc1ccccc1S(=O)(=O)n1cc(Cc2ccccc2)c(N)n1	nt	nt	nt	-0.376	nt
CCCCNC(=O)c1onc(CSc2ccc(F)cc2)c1C(=O)O	6.3	58.0*	0.9	-0.299	0.4
Cn1c2ccccc2c2c(C(=O)N3CCN(C(=O)c4ccco4)CC3)cn(C3CCCCC3)c(=O)c21	40.0	73.6*	0.6	1.47	0.3
CCOC(=O)N1CCN(C(=O)CN(C2CCCCC2)S(=O)(=O)c2c(C)cc(C)cc2C)CC1	29.4	62.9*	0.7	-2.77	0.4
COC(=O)c1cc(OC)c(OC)cc1NC(=S)N1CCCCC1	50.1*	6.8	0.5	0.1	0.9
COc1ccccc1NC(=O)N(c1c(N)n(Cc2ccccc2)c(=O)[nH]c1=O)C1CCCC1	7.0	-5.6	0.9	-0.0732	1.1
Nc1nc(-c2ccccc2)nc(-c2ccccc2O)n1	nt	nt	nt	-0.198	nt
COc1ccc(OC)c(NC(=O)COC(=O)c2ccc(S(=O)(=O)N3CCOCC3)cc2)c1	8.4	5.7	0.9	0.716	0.9
